UHRF1 binding: blocks human UHRF1 binding to methylated DNA; inhibition, % at 4.4 µM; Q96T88; AID 687016; UHRF1 binding to methylated oligo, TR-FRET; hit rate 0.75% among 370,000; in the data active = inhibition above about 21%;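 note: UHRF1 SRA domain binding a hemimethylated CpG hairpin DNA probe; 0% = median of test compound wells and 100% = reference inhibitor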
rCAG RNA binder: molecules binding r(CAG) RNA repeats; r(CAG) RNA repeat, TO-PRO-1 dye displacement fluorescence; hit rate 1.3% among 370,000; inhibition, % at 3 µM;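 active = inhibition above the plate cutoff, the mean of all test compounds on that plate plus 3 SD, cut at about 35% in these data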;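 note: 0% = DMSO alone and 100% = 100 µM mitoxantrone as full dye displacement; higher means more dye released from RNA so lower well fluorescence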
ABHD5-PLIN5 inh: inhibitors of human ABHD5-perilipin-5 interaction; hit rate 0.78% among 360,000; AID 602281; inhibition, % at 4 µM; Split G. princeps luciferase complementation, luminescence, 4 h;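 active = inhibition above the mean inhibition across every tested compound plus 3 SD, cut at about 22% in these data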;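 note: 0% = DMSO only wells and the 100% control is not disclosed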
PRMT1 inh: blocks human protein arginine methyltransferase 1. inhibition, % at 2.79 µM. Q99873. hit rate 1.3% among 370,000. AID 652257. recombinant PRMT1, activity-based probe fluorescence polarization;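 active = inhibition above about 21% made by adding two undisclosed values, limit read from the data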
Target sequence (Q99873 whole entry, looked up): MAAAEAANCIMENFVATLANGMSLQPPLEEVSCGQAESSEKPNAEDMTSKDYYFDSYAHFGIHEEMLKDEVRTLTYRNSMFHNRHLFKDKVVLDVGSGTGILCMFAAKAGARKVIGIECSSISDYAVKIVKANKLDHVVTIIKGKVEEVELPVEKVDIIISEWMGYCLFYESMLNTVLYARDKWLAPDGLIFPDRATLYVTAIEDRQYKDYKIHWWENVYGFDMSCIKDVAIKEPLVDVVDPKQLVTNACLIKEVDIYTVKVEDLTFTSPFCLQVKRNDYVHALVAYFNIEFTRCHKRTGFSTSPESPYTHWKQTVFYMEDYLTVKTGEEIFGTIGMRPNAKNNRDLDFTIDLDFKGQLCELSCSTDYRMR
MBD2 inh: blocks human MBD2 binding to methylated DNA; hit rate 0.31% among 370,000; Q9UBB5; inhibition, % at 4.4 µM; TR-FRET, MBD2 binding to methylated oligonucleotide; in the data active = inhibition above about 13%
LEDGF integ inh: blocks HIV-1 LEDGF/p75-dependent DNA integration; inhibition, % at 3.7 µM; TR-FRET IN-LEDGF/p75 DNA integration, Eu/Cy5; hit rate 0.64% among 370,000;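 active = inhibition above the screen-wide mean plus 3 SD, cut at about 13% in these data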;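 note: signal is the Cy5 over europium emission ratio at 671 and 618 nm; 0% = plate median of compound wells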
PRMT1 confirm: confirmation of human PRMT1 inhibitors; shares compounds with PRMT1 inh; recombinant His-PRMT1, activity-based probe fluorescence polarization; inhibition, % at 2.79 µM; hit rate 42% among 3,300;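 active = mean inhibition across replicates above the hit cutoff derived for the earlier primary screen, cut at about 22% in these data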
UHRF1 DNA bind: counter-screen for MBD2 inhibitors: human UHRF1 methylated DNA binding inhibitors; UHRF1 binding to methylated oligonucleotide, TR-FRET; shares compounds with MBD2 inh; hit rate 25% among 1,000; inhibition, % at 4.4 µM; in the data active = inhibition above about 21%;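 note: UHRF1 SRA domain binding a labeled hemimethylated CpG hairpin DNA; 0% = vehicle only and 100% = reference inhibitor with vehicle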
MBD2 DBD conf: MBD2-DBD methyl-DNA binding inhibition, TR-FRET confirmation | inhibition, % at 4.4 µM | shares compounds with MBD2 inh | hit rate 26% among 1,000 | TR-FRET MBD2-DBD binding to methylated oligonucleotide
IN multimer act: HIV-1 integrase multimerization activation, counter-screen. shares compounds with LEDGF integ inh. TR-FRET HIV-1 integrase multimerization, biochemical. activation, % at 7.7 µM. hit rate 17% among 2,000. AID 1053131; in the data active = activation above about 8.9%
TRFRET interf: optically interferes with TR-FRET readout in LEDGF counter-screen; shares compounds with LEDGF integ inh; TR-FRET optical interference counterscreen, HIV-1 IN multimerization; inhibition, % at 7.7 µM; 2,000 tested, under 10 active;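 active = inhibition above the mean over all tested compounds plus 3 SD, which no compound reached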;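 note: 0% = integrase with antibodies and DMSO and 100% = antibodies without integrase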
IN-LEDGF confirm: LEDGF/p75-dependent HIV-1 integration inhibition, confirmation; TR-FRET LEDGF/p75-dependent HIV-1 integration, biochemical; inhibition, % at 3.7 µM; hit rate 36% among 2,000; shares compounds with LEDGF integ inh; AID 1053136
* marks the source's active call; other numbers are inactive results; . = no result shown. The list is not random: actives were taken first. Their share in the collection is about 4.1%. Cut-off read from the data, not from the text of the source, unless noted: active = inhibition above about 14%; inactive = the rest.

SMILES | UHRF1 binding | rCAG RNA binder | ABHD5-PLIN5 inh | PRMT1 inh | MBD2 inh | LEDGF integ inh | PRMT1 confirm | IN multimer act | TRFRET interf | IN-LEDGF confirm | others
CN(C)c1ccc(-c2nnc(-c3cccs3)o2)cc1 | -1 | -3 | 6 | 1 | 3 | -1 | . | . | . | .
O=C1CC(c2ccco2)CC(O)=C1C=Nc1cc(Cl)cc(Cl)c1 (centres undefined) | 33* | 31 | 5 | 28* | 8 | 45* | 13 | 0 | 2 | 0
O=C(COC(=O)c1cc(S(=O)(=O)N2CCOCC2)ccc1Cl)NC1CC1 | 1 | 3 | -8 | 3 | -1 | -1 | . | . | . | .
CC[n+]1c(C=C2C=C(C)OC(C)=C2)sc2ccccc21 | -118 | 10 | 0 | -2 | -9 | -5 | . | . | . | .
O=c1[nH]c2cc3c(cc2cc1CN(Cc1cccnc1)Cc1nnnn1Cc1ccco1)OCCO3 | 34* | 21 | -24 | 35* | 11 | 39* | 27* | 14* | -72 | 28*
NS(=O)(=O)c1ccc(-c2ccc(/C=C3\NC(=S)NC3=O)o2)cc1 | -6 | 21 | 18 | 53* | -9 | 12 | 27* | . | . | .
COC(=O)[C@]12C[C@H](CC(=O)NCC3CCCCC3)C(=O)N(Cc3cccc4ccccc34)C1=C[C@H](C1CCCC1)O[C@@H]2C | 3 | 13 | . | 4 | 5 | -1 | . | . | . | .
CCOC(=O)c1ccc(NC(=O)CC2Sc3ncnn3C2=O)cc1 (centres undefined) | 2 | 8 | 8 | 55* | 1 | 2 | 69* | . | . | .
CC(C)(C)OC(=O)N1CCC2CCN(CCc3ccccc3)CC21 (centres undefined) | 0 | -1 | . | -5 | 4 | 1 | . | . | . | .
CCCCC(=O)N(Cc1ccccc1)c1ccccc1C(=O)Nc1cc(OC)ccc1OC | 0 | 4 | . | -3 | 6 | 3 | . | . | . | .
CCOC(=O)CC1OC(=O)c2cc3c(cc21)C(=O)OC3CC(=O)OCC (centres undefined) | 1 | -2 | -8 | 3 | 8 | -1 | . | . | . | .
Cc1cc(NS(=O)(=O)c2ccc(NC(=O)CSc3nnc(-c4ccncc4)n3Cc3ccco3)cc2)nc(C)n1 | 7 | 17 | . | 33* | 6 | 36* | -1 | 1 | -5 | -9
O=C(O)CCC(=O)Nc1ccc(N2CCCCCC2)cc1 | -2 | -2 | 5 | 31* | -3 | 14* | 1 | 5 | -25 | -10
COc1ccc(-c2nnc(SCC(=O)NN=C(C)c3cccc4ccccc34)n2-c2ccccc2)cc1 | -5 | 5 | . | -2 | 1 | -3 | . | . | . | .
COc1ccc2sc3cccc(NCCN(C)C)c3c(=O)c2c1 | -11 | 5 | 17 | 5 | 10 | -5 | . | . | . | .
Cc1cc(Nc2ccc(Cl)c(C(F)(F)F)c2)cc(=O)n1-c1ccc(Cl)c(C(F)(F)F)c1 | -3 | 8 | . | 1 | -5 | -3 | . | . | . | .
Cc1cccc(/C=N/n2c(COc3ccccc3)n[nH]c2=S)c1 | 1 | 22 | -6 | 28* | 1 | 5 | 13 | . | . | .
Cc1cccc(-c2cccc3c4c([nH]c23)[C@@H]2C[C@H](N(C)C(=O)c3ccccc3F)[C@H]([C@H](C)O)CN2CC4)c1 | -4 | 13 | . | 1 | -3 | -2 | . | . | . | .
COc1ccccc1NC(=O)/C(C#N)=C/C=C/c1ccco1 | 6 | 27 | -4 | 28* | 6 | 25* | 9 | 1 | -5 | 4
O=c1c2cc(Cl)ccc2oc2nc3n(c(=O)c12)CCCS3 | -9 | 14 | 2 | 63* | 3 | 22* | 52* | -1 | 8 | 27*

Bioassay records from PubChem BioAssay.
